Molecules are shown by their SMILES. The panel holds about 83,000 compounds, 20% with a hit somewhere; the sample as a whole holds those more often.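 Assay: single dose, 48 h. Readout: percent growth (0 = no net growth; negative = cell death). Active: <10.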 Unmarked numbers belong to inactive results. Active and inactive are the calls of the source.

The subject of the first experiment is IGROV1 ovarian. Briefly: NCI-60 one-dose screen, 48 h (100 = growth as untreated, 0 = no growth, -100 = all killed). The conditions noted are these: 10 µM unless noted.
Regarding `Cn1ccnc1C(=O)/C=C/c1ccc(NC(=O)Nc2ccc(Cl)cc2)cc1`, the growth was 96.7%. With `C#Cc1nc(C2=C(C)/C(=N/OCc3ccccc3)CC2)cs1`, the growth was -68.3% (active). With `COc1ccc(-n2c(SCC(=O)Nc3ccc(-c4nc5ccccc5[nH]4)cc3)nc3ccccc3c2=O)cc1`, the growth is 17.5%. `COc1cc(OC)c(S(=O)(=O)NNC(=O)c2ccncc2)cc1C(=O)/C=C/c1ccc(C)cc1`: the growth was 72.7%. Consider `COC(=O)C(C)NS(=O)(=O)/N=C1\NC(=O)NC1=C(Cl)Cl` (stereo not given), for which the growth is 104%. In the case of `COc1ccc(C(=O)/C=C/c2ccc(Oc3nc(NCCO)nc(N4CCOCC4)n3)c(OC)c2)cc1`, the growth was 78.6%. For `NS(=O)(=O)c1cccc(Nc2nc(SCC(=O)c3ccc(Br)cc3)nc3ccccc23)c1`, the growth is 85.4%. On to `O=C(N/N=C/c1ccc([N+](=O)[O-])o1)c1[nH]c2ccc(Br)cc2c1-c1ccccc1`, for which the growth was 15.6%. On the same count and under the same terms, next, `O=C(N/N=C/c1cccs1)c1[nH]c2ccc(Br)cc2c1-c1ccccc1`: 18%; `COc1cc2cc(Oc3ccc(NC(=O)c4cccc(C(F)(F)F)c4)cc3)c(C)nc2cc1OCCN1CCCCC1`: 81.5%. On to `Cc1sc2c(c1C)c(=O)nc1c(-c3nc(-c4ccc(F)cc4)no3)n[nH]n12`, for which the growth was 102%. As for `N#Cc1nc(-c2ccccc2)oc1N1CC[C@@H](CO)C1`, the growth is 94.5%. On the same count and under the same terms, for `Cn1ccnc1C(=O)/C=C/c1ccc(NC(=O)Nc2ccc(F)cc2)cc1` the value was 43.1%; for `COc1ccc(NC2=C(Cl)C(=O)C(C)=C(C)C2=O)cc1OC`, 39.7%. As for `NS(=O)(=O)c1ccc(Nc2nc(Nc3ccccc3)nc(-n3nc(-c4ccccc4)cc3-c3ccccc3)n2)cc1`, the growth was 25.6%. On to `C#Cc1nc(C2=C(C)C(O)/C(=N/O)C2)cs1` (stereo not given), for which the growth was -41.6% (active).

With `Cc1ccc2c(n1)C(=O)C(Cl)=C(Nc1cccc(C(C)C)c1)C2=O`, the growth is 22.1%. Take `CN1CCc2c(sc3ncnc(N/N=C/c4ccc(Cl)c(Cl)c4)c23)C1`: the growth was 73.2%. `O=C(CSc1nnc(-c2ccc3nc(-c4ccc(Cl)cc4)[nH]c3c2)o1)Nc1ccc(C(=O)/C=C/c2ccc(Cl)cc2)cc1`: the growth is 85.5%.

`O=C(N/N=C/c1ccc(Br)s1)c1[nH]c2ccc(Br)cc2c1-c1ccccc1`: the growth is 18.1%. Take `C#Cc1nc(C2=C(C)C(O)CC2)cs1` (stereo not given): the growth is 5.36% (active). Regarding `O=C(N/N=C/c1ccc[nH]1)c1[nH]c2ccc(Br)cc2c1-c1ccccc1`, the growth is 8.52% (active). On to `COc1ccc(/C=N/NC(=O)c2[nH]c3ccc(Br)cc3c2-c2ccccc2)s1`, for which the growth was 18%. For the compound `C/C(=N\NC(N)=O)c1c(O)sc(=O)[nH]c1=O`, the growth was 99.7%.

Regarding `C#Cc1nc(C2=C(C)C(=O)/C(=N/OC(C)=O)C2)cs1`, the growth is -37.2% (active). As for `Cn1ccnc1C(=O)/C=C/c1ccc(NC(=O)Nc2ccccc2)cc1`, the growth is 19.2%. Regarding `COc1cc(/C=C/C(=O)c2cc(OC)c(OC)c(OC)c2)ccc1OCc1ccccc1`, the growth was 35.3%. Still for that read-out and setting: next, `CC(O)C(NC(=O)C1CCCN1C(=O)CNC(=O)C1CC(=O)NCC(=O)NC(Cc2c[nH]c3ccccc23)C(=O)NC(Cc2ccc(O)cc2)C(=O)NCC(=O)NC(CO)C(=O)NC(CCC(N)=O)C(=O)NC(Cc2c[nH]c3ccccc23)C(=O)N1)C(=O)NCC(=O)NC(CCC(N)=O)C(=O)NC(CCCNC(=N)N)C(=O)NC(CC(=O)O)C(=O)O` (stereo not given): 105%; `COc1cc(/C=C/C(=O)c2cc(OC)c(OC)c(OC)c2)ccc1OCc1ccc(F)cc1`: 40.7%.

Turning to `O=C(N/N=C/c1ccc([N+](=O)[O-])s1)c1[nH]c2ccc(Br)cc2c1-c1ccccc1`, the growth is 24.4%. On to `N#Cc1c(-c2ccc(Cl)cc2)nc2c(-c3ccccc3)c(Nc3ccccc3)nn2c1N`, for which the growth is 56.4%. `O=C(Oc1ccc2ccc(=O)oc2c1)c1ccc(Cl)cc1`: the growth is 104%.

As for `C#Cc1nc(C2=C(C)C(OC(=O)CCC(=O)O)CC2)cs1` (stereo not given), the growth is 5.79% (active). `C#Cc1nc(C2=C(C)C(=N\O)/C(=N/O)C2)cs1`: the growth is -14.1% (active). As for `O=C(N/N=C/c1ccco1)c1[nH]c2ccc(Br)cc2c1-c1ccccc1`, the growth was 18.5%. On the same count and under the same terms, for `COC(=O)C(Cc1ccccc1)NS(=O)(=O)/N=C1\NC(=O)NC1=C(Cl)Cl` (stereo not given) the value was 101%; for `N#Cc1ccc(/C=N/NC(=O)c2[nH]c3ccc(Br)cc3c2-c2ccccc2)s1`, 17.3%.

`CCOc1ccc2nc(NC(=O)c3ccc(C(F)(F)F)cc3)sc2c1`: the growth is 113%.

The subject of another experiment is OVCAR-3 ovarian. The description is as above. The conditions noted are these: 10 µM unless noted.
Consider `Cn1ccnc1C(=O)/C=C/c1ccc(NC(=O)Nc2ccc(Cl)cc2)cc1`, for which the growth is 84.2%. Take `C#Cc1nc(C2=C(C)/C(=N/OCc3ccccc3)CC2)cs1`: the growth is 74.2%. Turning to `COc1ccc(-n2c(SCC(=O)Nc3ccc(-c4nc5ccccc5[nH]4)cc3)nc3ccccc3c2=O)cc1`, the growth is -34.8% (active).

For the compound `COc1cc(OC)c(S(=O)(=O)NNC(=O)c2ccncc2)cc1C(=O)/C=C/c1ccc(C)cc1`, the growth was 81%.

`COC(=O)C(C)NS(=O)(=O)/N=C1\NC(=O)NC1=C(Cl)Cl` (stereo not given): the growth is 117%. Turning to `COc1ccc(C(=O)/C=C/c2ccc(Oc3nc(NCCO)nc(N4CCOCC4)n3)c(OC)c2)cc1`, the growth is 101%. With `NS(=O)(=O)c1cccc(Nc2nc(SCC(=O)c3ccc(Br)cc3)nc3ccccc23)c1`, the growth is 44%. For the compound `O=C(N/N=C/c1ccc([N+](=O)[O-])o1)c1[nH]c2ccc(Br)cc2c1-c1ccccc1`, the growth is 21.9%. For the compound `O=C(N/N=C/c1cccs1)c1[nH]c2ccc(Br)cc2c1-c1ccccc1`, the growth is 21.5%.

As for `Cc1sc2c(c1C)c(=O)nc1c(-c3nc(-c4ccc(F)cc4)no3)n[nH]n12`, the growth was 121%. Consider `N#Cc1nc(-c2ccccc2)oc1N1CC[C@@H](CO)C1`, for which the growth was 109%. `Cn1ccnc1C(=O)/C=C/c1ccc(NC(=O)Nc2ccc(F)cc2)cc1`: the growth is 56.5%. As for `COc1ccc(NC2=C(Cl)C(=O)C(C)=C(C)C2=O)cc1OC`, the growth is 95.6%. For `NS(=O)(=O)c1ccc(Nc2nc(Nc3ccccc3)nc(-n3nc(-c4ccccc4)cc3-c3ccccc3)n2)cc1`, the growth is 31.5%. Still for that read-out and setting: for `C#Cc1nc(C2=C(C)C(O)/C(=N/O)C2)cs1` (stereo not given) the value was 125%. As to `Cc1ccc2c(n1)C(=O)C(Cl)=C(Nc1cccc(C(C)C)c1)C2=O`, the growth was 3.53% (active). With `CN1CCc2c(sc3ncnc(N/N=C/c4ccc(Cl)c(Cl)c4)c23)C1`, the growth was 71.5%.

With `O=C(CSc1nnc(-c2ccc3nc(-c4ccc(Cl)cc4)[nH]c3c2)o1)Nc1ccc(C(=O)/C=C/c2ccc(Cl)cc2)cc1`, the growth is 121%. With `O=C(N/N=C/c1ccc(Br)s1)c1[nH]c2ccc(Br)cc2c1-c1ccccc1`, the growth is 9.72% (active). `C#Cc1nc(C2=C(C)C(O)CC2)cs1` (stereo not given): the growth is 120%. For `O=C(N/N=C/c1ccc[nH]1)c1[nH]c2ccc(Br)cc2c1-c1ccccc1`, the growth was 22.2%.

`COc1ccc(/C=N/NC(=O)c2[nH]c3ccc(Br)cc3c2-c2ccccc2)s1`: the growth was 22.8%. As to `C/C(=N\NC(N)=O)c1c(O)sc(=O)[nH]c1=O`, the growth is 114%.

With `C#Cc1nc(C2=C(C)C(=O)/C(=N/OC(C)=O)C2)cs1`, the growth was 111%. With `Cn1ccnc1C(=O)/C=C/c1ccc(NC(=O)Nc2ccccc2)cc1`, the growth is 6.45% (active). Same read-out and setting: for `COc1cc(/C=C/C(=O)c2cc(OC)c(OC)c(OC)c2)ccc1OCc1ccccc1` the value was 26%; for `CC(O)C(NC(=O)C1CCCN1C(=O)CNC(=O)C1CC(=O)NCC(=O)NC(Cc2c[nH]c3ccccc23)C(=O)NC(Cc2ccc(O)cc2)C(=O)NCC(=O)NC(CO)C(=O)NC(CCC(N)=O)C(=O)NC(Cc2c[nH]c3ccccc23)C(=O)N1)C(=O)NCC(=O)NC(CCC(N)=O)C(=O)NC(CCCNC(=N)N)C(=O)NC(CC(=O)O)C(=O)O` (stereo not given), 102%. On the same count and under the same terms, for `COc1cc(/C=C/C(=O)c2cc(OC)c(OC)c(OC)c2)ccc1OCc1ccc(F)cc1` the value was 38.2%.

In the case of `O=C(N/N=C/c1ccc([N+](=O)[O-])s1)c1[nH]c2ccc(Br)cc2c1-c1ccccc1`, the growth was 24.1%. Consider `N#Cc1c(-c2ccc(Cl)cc2)nc2c(-c3ccccc3)c(Nc3ccccc3)nn2c1N`, for which the growth is 58.4%. On to `O=C(Oc1ccc2ccc(=O)oc2c1)c1ccc(Cl)cc1`, for which the growth was 118%. As for `C#Cc1nc(C2=C(C)C(OC(=O)CCC(=O)O)CC2)cs1` (stereo not given), the growth was 121%. As to `C#Cc1nc(C2=C(C)C(=N\O)/C(=N/O)C2)cs1`, the growth was 118%.

Take `O=C(N/N=C/c1ccco1)c1[nH]c2ccc(Br)cc2c1-c1ccccc1`: the growth is 21.5%. `COC(=O)C(Cc1ccccc1)NS(=O)(=O)/N=C1\NC(=O)NC1=C(Cl)Cl` (stereo not given): the growth was 110%.

As to `N#Cc1ccc(/C=N/NC(=O)c2[nH]c3ccc(Br)cc3c2-c2ccccc2)s1`, the growth was 33.3%. For `CCOc1ccc2nc(NC(=O)c3ccc(C(F)(F)F)cc3)sc2c1`, the growth was 109%.

For the origin of these results see PubChem BioAssay (NCI).
